Test results published in the supplement of paper PMC6555819.

Key:
Test in all cases: PBM binding z-score (relative to random genomic background probes); higher = stronger binding; sequences stand for … in GC…GCGATTGACAGCGTAGAATGAAGG
[1] = tested on: FXR:RXRa (NR concentration 270 nM, RXRa partner concentration 90 nM)
How it was run: (§1)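 Custom Agilent 4×180K protein-binding microarrays carried double-stranded probes, each with a 34-nt variable region. These regions held direct-repeat seeds, single-nucleotide variants, half-site ablations and random human genomic background sequences. Ligand-free nuclear receptor dimers were incubated on the arrays for 1 h, antibodies against each partner (one per run) detected binding, and scanned fluorescence was regression-normalized. Binding z-scores take the random background probes as reference.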

[2] = tested on: LXRa:RXRa (NR concentration 270 nM, RXRa partner concentration 90 nM)
How it was run: as §1

[3] = tested on: LXRa homodimer (NR concentration 270 nM)
How it was run: as §1

[4] = tested on: LXRb:RXRa (NR concentration 270 nM, RXRa partner concentration 90 nM)
How it was run: as §1

[5] = tested on: LXRb homodimer (NR concentration 270 nM)
How it was run: as §1

[6] = tested on: PPARa:RXRa (NR concentration 270 nM, RXRa partner concentration 90 nM)
How it was run: as §1

[7] = tested on: PPARg:RXRa (NR concentration 180 nM, RXRa partner concentration 90 nM)
How it was run: as §1

[8] = tested on: PPARg:RXRa 270nM:90nM, anti-RXR (NR concentration 270 nM, RXRa partner concentration 90 nM)
How it was run: as §1

[9] = tested on: PPARg:RXRa 30nM:10nM, anti-RXR (NR concentration 30 nM, RXRa partner concentration 10 nM)
How it was run: as §1

[10] = tested on: PPARg:RXRa 90nM:30nM, anti-RXR (NR concentration 90 nM, RXRa partner concentration 30 nM)
How it was run: as §1

[11] = tested on: PPARg:RXRa DBDmut IVT, anti-RXR (DBD mutation: RXRa K156A/R161A, NR concentration 270 nM, RXRa partner concentration 90 nM)
How it was run: as §1

[12] = tested on: PPARg:RXRa IVT, anti-PPARg (NR concentration 270 nM, RXRa partner concentration 90 nM)
How it was run: as §1

[13] = tested on: PPARg DBDmut:RXRa IVT, anti-PPARg (DBD mutation: PPARg1 K132A/R137A, NR concentration 270 nM, RXRa partner concentration 90 nM)
How it was run: as §1

[14] = tested on: PPARg DBDmut IVT, anti-PPARg (DBD mutation: PPARg1 K132A/R137A, NR concentration 270 nM)
How it was run: as §1

[15] = tested on: PPARg homodimer (NR concentration 180 nM)
How it was run: as §1

[16] = tested on: PXR:RXRa (NR concentration 270 nM, RXRa partner concentration 90 nM)
How it was run: as §1

[17] = tested on: PXR homodimer (NR concentration 270 nM)
How it was run: as §1

[18] = tested on: RARa:RXR (NR concentration 270 nM, RXRa partner concentration 90 nM)
How it was run: as §1

[19] = tested on: RARa homodimer (NR concentration 270 nM)
How it was run: as §1

[20] = tested on: RARb:RXRa (NR concentration 270 nM, RXRa partner concentration 90 nM)
How it was run: as §1

Sequence	PBM binding z-score [1]	PBM binding z-score [2]	PBM binding z-score [3]	PBM binding z-score [4]	PBM binding z-score [5]	PBM binding z-score [6]	PBM binding z-score [7]	PBM binding z-score [8]	PBM binding z-score [9]	PBM binding z-score [10]	PBM binding z-score [11]	PBM binding z-score [12]	PBM binding z-score [13]	PBM binding z-score [14]	PBM binding z-score [15]	PBM binding z-score [16]	PBM binding z-score [17]	PBM binding z-score [18]	PBM binding z-score [19]	PBM binding z-score [20]
TCATATACGTAATACAGGTGAAAGTCGGCATCTA	1.21	1.13	0.327	1.26	0.782	1.75	1.26	2.79	3.96	3.36	2.77	1.63	0.572	1.29	1.17	0.689	0.477	0.982	1	0.727
TCTGCTAGGTCAGTTCGTCAGCTAACGAGCTGCC	0.654	0.387	-0.691	0.0408	0.21	0.896	0.0243	1.38	1.37	1.51	2.26	2.31	1.01	0.64	-0.455	0.229	-1.06	0.273	-1.33	3.01
CCTAGTCGGTCAGGAGGTCACACACCGGATATGA	3.96	4	2.81	3.49	0.605	4.55	4.89	5.09	3.26	4.26	2.85	4.85	0.312	0.324	4.25	4.34	1.2	5.23	2.27	4.25
CGTCAAAGTTCAACTCAGGTAACGTAAAGCACGC	7.13	6.43	4.59	4.35	1.99	5.08	4.66	5.43	2.08	4.01	0.639	2.02	0.699	0.924	4.03	5.4	3.74	4.37	1.92	5.15
CCTACTGGGCCAAAAAGGTCAATGATGCCGATAA	2.77	3.48	1.68	3.86	-0.306	4.92	3.36	3.84	1.55	2.86	3.37	4.64	0.0987	-0.775	2.6	3.47	0.909	3.89	0.262	4
CCTACAGGGCCATCAGGTCATTGATATCAACGTT	1.88	1.31	0.875	1.51	-0.272	2	0.835	1.04	0.253	0.77	0.49	1.32	-0.452	-0.51	1.27	1.71	0.581	1.89	0.0859	2.38
ATATGTAGGTTAGCTTGGGTCATTCAGACTAGGC	2.44	5.2	0.866	2.43	0.362	3.42	3.84	3.34	1.32	2.41	6.6	5.97	1.34	1.95	1.5	2.77	0.807	2.26	0.877	1.89
CGTCCAAGGTCATAGGAGGTCAGTGTAGACAGAT	7.58	7.26	4.98	6.27	1.28	5.83	5.64	5.77	2.31	4.68	3.65	4.6	0.558	0.275	4.52	6.7	3.78	6.16	1.57	5.32
TCATCTAGGTAAAGGTGAAAGTCGAACGATATGA	1.37	1.5	0.00636	1.3	0.134	3.3	3.93	4.83	4.58	4.92	4.03	4.69	1.07	0.677	1.57	0.89	0.0192	1.61	0.277	2.05
